Bioassay records (PubChem)
Mtb hypoxia rep – PubChem AID 1159583; M. tuberculosis hypoxia-regulated fluorescent reporter, fluorescence; fluorescence inhibition, % (no concentration beside the values); hit rate 0.1% among 300,000; in the data active means fluorescence inhibition mostly above about 23%, no sharp cut-off; inactive means mostly below about 17%
Sa ugtP lethal – growth inhibition of ugtP-null S. aureus, primary screen, RN4220 ugtP deletion, OD600; 16 h; growth inhibition, % (concentration not given with the values); hit rate 0.54% among 330,000; in the data active means growth inhibition above about 68%
RN4220 kill – growth inhibition of S. aureus RN4220, primary screen, OD600; 16 h; AID 1259311, 2017; hit rate 0.33% among 330,000; inhibition, % (no concentration beside the values); in the data active means inhibition above about 85%
Numbers stand for hits; i = inactive; nt = not tested or not shown. In the library only some 0.68% were active in any assay of this set; here they are far more common.

SMILES	Mtb hypoxia rep	Sa ugtP lethal	RN4220 kill
CCc1cccc2c(C(=O)COC(=O)c3ccc([N+](=O)[O-])s3)c[nH]c12	i	100.6	100.3
CN1CCN(c2ccc(NC(=S)NC(=O)c3cccc4c(Br)cccc34)cc2)CC1	i	i	i
COc1ccc(/C=C/C(=O)OCC(=O)NC2CCCC(C)C2C)c(OC)c1 (stereo not given)	i	85	i
O=C(CCCOc1ccccc1)Nc1ccc(S(=O)(=O)N2CCOCC2)cc1	i	i	i
COc1ccc(S(=O)(=O)N2CCCCC2)cc1NC(=O)CCNC(=O)c1ccccc1Cl	i	i	i
CCOC(=O)c1c(C)[nH]c(C)c1C(=O)COC(=O)c1ccc([N+](=O)[O-])s1	i	i	i
c1ccc(-c2nc(-c3cccs3)[nH]c2-c2ccccc2)cc1	i	i	i
O=C(C1=CC(c2ccc(Br)cc2)CC(OCCCCO)O1)N1CCOCC1 (stereo not given)	i	i	i
COc1ccccc1C(=O)NC(=S)NNC(=O)c1sc2ccccc2c1Cl	i	98.5	99.6
O=C(Nc1ccc(S(=O)(=O)N2CCCC2)cc1)c1ccccc1	i	i	i
CCNC(=S)NN=Cc1cc(C)ccc1C	i	i	i
O=C(COC(=O)c1cc(Cl)nc(Cl)c1)NCCc1ccc(F)cc1	25.5	i	i
O=C(NN=Cc1cc2c(cc1Br)OCO2)c1ccccn1	i	i	i
CCCCCC[N+](C)(C)CC/C=C1/c2ccccc2Sc2ccc(Cl)cc21	nt	98.6	100.2
O=c1c2ccccc2nc(/C=C/c2ccc([N+](=O)[O-])o2)n1-c1ccc(O)cc1	i	100	99
COc1ccc(C=CC(=O)c2ccc([N+](=O)[O-])o2)cc1OC	nt	100.0	i
Cc1[nH]nc2c1C1(C(=O)N(Cc3ccc(Cl)cc3)c3ccccc31)C(C#N)=C(N)O2 (stereo not given)	i	i	i
O=C(/C=C/c1ccccc1)N1CCN(CCN2C(=O)c3cccc4cccc(c34)C2=O)CC1	i	98	i
CCCCCCCCC=CCCCCCCCC(=O)NCCO	i	i	i
CC1CCC(=O)N(C(CC#N)Cc2ccccc2)CC1 (stereo not given)	i	i	i
CC(NC(=O)NNC(=O)c1ccncc1)(C(F)(F)F)C(F)(F)F	i	i	i
CCCCCCCCCCCCCCCC(O)C(N)CO (stereo not given)	i	100	100
OCCC1CC(O)C(O)[C@]2(Cc3ccccc3CO2)O1 (stereo not given in full)	i	i	i
COc1ccc(N(CC(=O)NN=Cc2ccc(-c3ccc([N+](=O)[O-])cc3)o2)S(=O)(=O)c2ccc(C)cc2)cc1Cl	nt	i	i
COc1ccc(C=NOCc2ccccc2C#N)c(OC)c1	i	i	i
SMILES	Mtb hypoxia rep	Sa ugtP lethal	RN4220 kill
CC(CC(=O)Nc1ccc(Cl)c(Cl)c1)=NNC(=O)Cc1ccccc1	i	i	i
CC(C)NC(=O)Nc1ccc2c(c1)C(=O)N(C(C)CO)CC(C)C(CN(C)C(=O)NC1CCCCC1)O2 (stereo not given)	i	i	i
Cc1cc(C)nc(NS(=O)(=O)c2ccc(NC(=S)NC(=O)C3CCCC3)cc2)n1	i	86.0	i
CC1CCCN(c2ccc([N+](=O)[O-])cc2C(=O)c2ccccc2)C1 (stereo not given)	i	87	i
COc1cc(OC)cc(-c2sc3ccc(OC)cc3c2-c2ccc(O)cc2)c1	i	100	99
COc1ccc(C2C=CCN(S(=O)(=O)c3cccc4cccnc34)CC(=O)N2Cc2ccc(F)cc2)cc1 (stereo not given)	i	i	i
CC=C(C)C(=O)OC1c2c(ccc3ccc(=O)oc23)OC(C)(C)C1OC(C)=O (stereo not given)	i	i	i
COc1ccc(C=NNC(=O)c2sccc2OCc2ccc(F)cc2)cc1OC	i	i	i
CC(=O)Nc1ccc2c(c1)OCCOCCOc1cc(NC(C)=O)ccc1OCCO2	i	i	i
Cc1c(-n2c(O)c(C3=c4ccccc4=NC3=O)sc2=O)c(=O)n(-c2ccccc2)n1C	i	i	i
O=C1c2ccccc2C(=O)c2c1oc(C(F)(F)F)c2C(=O)c1ccccc1	nt	79	94
O=C(NCCc1ccccc1)C1CC=CC2CCN(Cc3ccc(Cl)c(Cl)c3)C(=O)C21 (stereo not given)	i	i	i
CN1CCN(c2cc(-c3cc(O)c4ncccc4c3)ccn2)CC1	i	i	i
COC(=O)[C@]1(CC(C)C)NC(c2ccc(SC3CCCCC3)cc2)C2C(=O)N(C)C(=O)C21 (stereo not given in full)	i	i	i
COc1ccc(C)cc1NC(=O)c1nnn(Cc2cccc(C(F)(F)F)c2)c1N	i	98	i
CCOc1c(OC(C)=O)ccc(/C=C/c2ccc3cccc(OC(C)=O)c3n2)c1[N+](=O)[O-]	i	i	i
CCOc1ccc(C(=O)NN=Cc2cccc3cccnc23)cc1	nt	i	i
CCN1C(=O)NC(c2ccccc2)C(C(=O)OC)C1C (stereo not given)	i	i	i
O=C1C=C(C=Cc2ccccc2)CC(c2ccc3c(c2)OCO3)C1 (stereo not given)	i	i	i
O=C(Oc1cccc2cccnc12)c1ccc(Br)o1	nt	i	i
O=C(NC(=S)Nc1ccc(F)cc1)C1CCCCC1	i	i	i
O=C1CCCCC=CCC(CC(=O)N(CCO)Cc2ccccc2)C(=O)NCCO1 (stereo not given)	i	i	i
Cc1ccc(S(=O)(=O)Nc2ccccc2C(=O)Nc2nc(-c3ccc(F)cc3)cs2)cc1	i	89	89
O=S(=O)(NC1CCCCCCC1)OCC(Cl)(Cl)Cl	i	i	i
COc1ccc2sc(-c3ccccc3OC)c(-c3ccc4c(c3)OCCO4)c2c1	i	i	i
SMILES	Mtb hypoxia rep	Sa ugtP lethal	RN4220 kill
O=C(NC(=S)Nc1ccc(N2CCOCC2)cc1)c1ccc2c(c1)OCCO2	nt	i	i
CCOC1OC(C(=O)N2CCOCC2)=CC(c2ccc(Br)cc2)C1CCCO (stereo not given)	i	i	i
O=P(NC(c1ccccc1)C1CC1CO)(c1ccccc1)c1ccccc1 (stereo not given)	i	i	i
CCOC(=O)C1C2COc3ccc(C)cc3C2N2C(=O)CN(Cc3ccc(F)cc3)C(=O)[C@@]12C (stereo not given in full)	i	i	i
COc1ccc(S(=O)(=O)N2CCN(C(=O)C3CC(=O)N(c4ccccc4F)C3)CC2)cc1OC (stereo not given)	30.6	i	i
COCCN1C(=NCCCOC(C)C)NC(c2ccccc2)C(C(=O)OC)=C1C (stereo not given)	i	i	i
Cc1cnnn1-c1ccc(C(=O)CCl)cc1	i	98	98
CSc1nc2ccc(Cl)cc2[nH]1	i	i	i
FC(F)(F)c1cccc(NC(=S)NC(c2ccccc2)c2ccccc2)c1	i	i	i
O=C(c1ccco1)N(CC1CCCO1)c1nc(-c2ccccc2)cs1 (stereo not given)	i	86	i
CCC(C)C(N)c1cn(C(CCCN=C(N)N)C(=O)N2CCNCC2)nn1 (stereo not given)	i	i	i
Cc1ccc(-n2c(Cl)c(Cl)nc(Cl)c2=O)cc1	i	100	100
CCC1Oc2ccccc2N(CC(=O)NC2CCCCC2)C1=O (stereo not given)	i	101	i
CCOc1ccc2ccccc2c1C(=O)NC1C(=O)N2C1SC(C)(C)C2C(=O)O (stereo not given)	i	i	i
